# Data published in PubChem BioAssay (NCI).
# Compounds without any hit were thinned out: in the full panel of roughly 79,000, 15% have a hit. A number with no mark means an inactive call. Calls of active or inactive are those of the source. Cut-off read from the data, not from the text of the source: active = growth inhibition above about 70%; inactive = the rest.
# Assays:
# [1] = NCI Yeast Anticancer Drug Screen. Data for the rad52 strain (AID 147);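 note: 0% = growth of vehicle-treated control cultures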; settings: S. cerevisiae rad52 mutant growth inhibition, hits give high values
# Outline: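 Vehicle-treated cultures served as the reference for growth inhibition of compound-exposed yeast bearing a DNA repair mutation.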
# [2] = NCI Yeast Anticancer Drug Screen. Data for the wt1 strain (AID 149);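 note: 0% = growth of vehicle-treated wt1 cultures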; settings: S. cerevisiae wt1 strain (SPY 50644) growth inhibition, hits give high values
# Outline: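 Measured: growth of wt1 yeast under compound versus vehicle treatment, reported as inhibition.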
# [3] = NCI Yeast Anticancer Drug Screen. Data for the rad50EPP+ strain (AID 151);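 note: 0% = growth of vehicle-treated control cultures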; settings: S. cerevisiae rad50 mutant strain, hits give high values
# Outline: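 In this screen, rad50EPP+ yeast were exposed to compounds. Growth inhibition was scored against vehicle-treated controls.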
# [4] = NCI Yeast Anticancer Drug Screen. Data for the mgt1 strain (AID 153); settings: S. cerevisiae mgt1 mutant growth inhibition, hits give high values
# Outline: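 mgt1 strain exposed; growth vs vehicle control recorded as inhibition.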
# [5] = NCI Yeast Anticancer Drug Screen. Data for the rad50 strain (AID 155);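 note: 0% = growth of vehicle-only cultures of the same strain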; settings: S. cerevisiae rad50 strain growth inhibition, hits give high values
# Outline: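 Growth of the mutant yeast was measured after compound exposure and referenced to vehicle-treated cultures.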
# [6] = NCI Yeast Anticancer Drug Screen. Data for the mec2-1 strain (AID 157); settings: S. cerevisiae mec2-1 strain, hits give high values
# Outline: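 Vehicle-treated cultures served as reference for growth inhibition of compound-exposed mec2-1 yeast.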
# [7] = NCI Yeast Anticancer Drug Screen. Data for the rad14 strain (AID 159);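 note: 0% = growth of vehicle-treated control cultures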; settings: S. cerevisiae rad14 strain growth inhibition, hits give high values
# Outline: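 Here, inhibition of yeast growth was measured after compound exposure, using a strain with a genetic defect in DNA damage repair and vehicle-treated cultures as the reference.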
# [8] = NCI Yeast Anticancer Drug Screen. Data for the sgs1 mgt1 strain (AID 161);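 note: 0% = growth of cultures given vehicle only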; settings: S. cerevisiae sgs1 mgt1 strain, hits give high values
# Outline: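 Genetically altered yeast, compound exposure, growth inhibition relative to vehicle.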
# [9] = NCI Yeast Anticancer Drug Screen. Data for the CLN2oe strain (AID 163);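 note: 0% = growth of vehicle-only control cultures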; settings: S. cerevisiae CLN2oe strain, hits give high values
# Outline: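 Inhibition relative to vehicle-treated yeast is reported. Cells: strain with genetic alteration in cell-cycle control, grown with compound.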
# [10] = NCI Yeast Anticancer Drug Screen. Data for the cln2 rad14 strain (AID 165);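 note: 0% = growth equal to vehicle treated cultures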; settings: S. cerevisiae cln2 rad14 strain, hits give high values
# Outline: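 Each compound was tested on cln2 rad14 yeast. Inhibition of growth was calculated against vehicle-exposed controls.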
# [11] = NCI Yeast Anticancer Drug Screen. Data for the bub3 strain (AID 167); settings: S. cerevisiae bub3 mutant strain, hits give high values
# Outline: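 Whole-cell yeast assay. The mutant strain was incubated with compounds, and growth inhibition was determined by comparison with vehicle-treated cells.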
# [12] = NCI Yeast Anticancer Drug Screen. Data for the wt2 strain (AID 169);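 note: 0% = growth of vehicle-treated yeast cultures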; settings: S. cerevisiae wt2 strain growth inhibition, hits give high values
# Outline: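 Inhibition of yeast growth was determined after compound treatment, normalised to controls receiving only vehicle.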
# [13] = NCI Yeast Anticancer Drug Screen. Data for the mlh1 strain (AID 171);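 note: 0% = growth of vehicle-treated control cultures of the same strain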; settings: S. cerevisiae mlh1 strain growth inhibition, hits give high values
# Outline: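 Vehicle-normalised growth inhibition of a repair- or checkpoint-altered yeast strain following compound treatment.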
# [14] = NCI Yeast Anticancer Drug Screen. Data for the sgs1 strain (AID 173);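 note: 0% = growth of vehicle-only control cultures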; settings: S. cerevisiae sgs1 mutant, hits give high values
# Outline: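 Screen format: yeast with repair or checkpoint alterations, compound exposure, growth read relative to vehicle.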
# [15] = NCI Yeast Anticancer Drug Screen. Data for the mlh1 rad18 strain (AID 175); settings: S. cerevisiae mlh1 rad18 strain growth inhibition, hits give high values
# Outline: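 Vehicle-treated cultures served as the reference for growth inhibition in a yeast strain carrying DNA damage repair alterations exposed to each compound.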
# [16] = NCI Yeast Anticancer Drug Screen. Data for the rad18 strain (AID 177); settings: S. cerevisiae rad18 mutant growth inhibition, hits give high values
# Outline: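 Test articles were incubated with altered yeast defective in DNA damage repair. Results are given as inhibition of growth versus vehicle.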
# [17] = at 5.0 µM (retest, dose inferred, filed as 0.5)
# [18] = at 50.0 µM (retest, dose inferred, filed as 5.0)
smiles,measurement,setting,value
S=C1C(=Nc2ccccc2)N(c2ccccc2)/C(=N\c2ccccn2)N1c1ccccc1,growth inhibition,[1]; at 1.2 µM,-2%
same,growth inhibition,[1]; at 3.7 µM,1%
same,growth inhibition,[1]; at 11.0 µM,44%
same,growth inhibition,[1]; at 33.0 µM,99% (active)
same,growth inhibition,[1]; at 100.0 µM,93% (active)
same,growth inhibition,[2]; at 1.2 µM,-4%
same,growth inhibition,[2]; at 3.7 µM,-4%
same,growth inhibition,[2]; at 11.0 µM,21%
same,growth inhibition,[2]; at 33.0 µM,98% (active)
same,growth inhibition,[2]; at 100.0 µM,98% (active)
same,growth inhibition,[3]; at 1.2 µM,-3%
same,growth inhibition,[3]; at 3.7 µM,-4%
same,growth inhibition,[3]; at 11.0 µM,-3%
same,growth inhibition,[3]; at 33.0 µM,11%
same,growth inhibition,[3]; at 100.0 µM,37%
same,growth inhibition,[4]; at 1.2 µM,-6%
same,growth inhibition,[4]; at 3.7 µM,-5%
same,growth inhibition,[4]; at 11.0 µM,36%
same,growth inhibition,[4]; at 33.0 µM,99% (active)
same,growth inhibition,[4]; at 100.0 µM,97% (active)
same,growth inhibition,[5]; at 1.2 µM,-3%
same,growth inhibition,[5]; at 3.7 µM,-2%
same,growth inhibition,[5]; [17],41%
same,growth inhibition,[5]; at 11.0 µM,46%
same,growth inhibition,[5]; at 33.0 µM,98% (active)
same,growth inhibition,[5]; [18],97% (active)
same,growth inhibition,[5]; at 50.0 µM,98.1% (active)
same,growth inhibition,[5]; at 100.0 µM,91% (active)
same,growth inhibition,[6]; at 1.2 µM,-7%
same,growth inhibition,[6]; at 3.7 µM,-1%
same,growth inhibition,[6]; [17],24%
same,growth inhibition,[6]; at 11.0 µM,28%
same,growth inhibition,[6]; at 33.0 µM,99% (active)
same,growth inhibition,[6]; [18],98% (active)
same,growth inhibition,[6]; at 50.0 µM,97.9% (active)
same,growth inhibition,[6]; at 100.0 µM,97% (active)
same,growth inhibition,[7]; at 1.2 µM,-4%
same,growth inhibition,[7]; at 3.7 µM,-2%
same,growth inhibition,[7]; at 11.0 µM,36%
same,growth inhibition,[7]; at 33.0 µM,99% (active)
same,growth inhibition,[7]; at 100.0 µM,95% (active)
same,growth inhibition,[8]; [17],10%
same,growth inhibition,[8]; [18],98% (active)
same,growth inhibition,[8]; at 50.0 µM,98% (active)
same,growth inhibition,[9]; at 1.2 µM,-8%
same,growth inhibition,[9]; at 3.7 µM,-11%
same,growth inhibition,[9]; at 11.0 µM,37%
same,growth inhibition,[9]; at 33.0 µM,99% (active)
same,growth inhibition,[9]; at 100.0 µM,97% (active)
same,growth inhibition,[10]; [17],28%
same,growth inhibition,[10]; [18],97% (active)
same,growth inhibition,[10]; at 50.0 µM,97.4% (active)
same,growth inhibition,[11]; at 1.2 µM,-7%
same,growth inhibition,[11]; at 3.7 µM,-13%
same,growth inhibition,[11]; [17],0%
same,growth inhibition,[11]; at 11.0 µM,31%
same,growth inhibition,[11]; at 33.0 µM,99% (active)
same,growth inhibition,[11]; [18],97% (active)
same,growth inhibition,[11]; at 50.0 µM,97.7% (active)
same,growth inhibition,[11]; at 100.0 µM,99% (active)
same,growth inhibition,[12]; at 1.2 µM,-4%
same,growth inhibition,[12]; at 3.7 µM,-2%
same,growth inhibition,[12]; at 11.0 µM,27%
same,growth inhibition,[12]; at 33.0 µM,99% (active)
same,growth inhibition,[12]; at 100.0 µM,95% (active)
same,growth inhibition,[13]; at 1.2 µM,-5%
same,growth inhibition,[13]; at 3.7 µM,-2%
same,growth inhibition,[13]; at 11.0 µM,37%
same,growth inhibition,[13]; at 33.0 µM,99% (active)
same,growth inhibition,[13]; at 100.0 µM,96% (active)
same,growth inhibition,[14]; at 1.2 µM,-2%
same,growth inhibition,[14]; at 3.7 µM,4%
same,growth inhibition,[14]; at 11.0 µM,66%
same,growth inhibition,[14]; at 33.0 µM,99% (active)
same,growth inhibition,[14]; at 100.0 µM,94% (active)
same,growth inhibition,[15]; [17],76% (active)
same,growth inhibition,[15]; [18],97% (active)
same,growth inhibition,[15]; at 50.0 µM,97.8% (active)
same,growth inhibition,[16]; at 1.2 µM,-3%
same,growth inhibition,[16]; at 3.7 µM,-3%
same,growth inhibition,[16]; at 11.0 µM,57%
same,growth inhibition,[16]; at 33.0 µM,99% (active)
same,growth inhibition,[16]; at 100.0 µM,87% (active)
O=C1C=C(NCCc2cc(Br)c(O)c(Br)c2)C(=O)c2ncccc21,growth inhibition,[1]; at 1.2 µM,40%
same,growth inhibition,[1]; at 3.7 µM,50%
same,growth inhibition,[1]; at 11.0 µM,54%
same,growth inhibition,[1]; at 33.0 µM,89% (active)
same,growth inhibition,[1]; at 100.0 µM,94% (active)
same,growth inhibition,[2]; at 1.2 µM,17%
same,growth inhibition,[2]; at 3.7 µM,19%
same,growth inhibition,[2]; at 11.0 µM,27%
same,growth inhibition,[2]; at 33.0 µM,53%
same,growth inhibition,[2]; at 100.0 µM,95% (active)
same,growth inhibition,[3]; at 1.2 µM,23%
same,growth inhibition,[3]; at 3.7 µM,38%
same,growth inhibition,[3]; at 11.0 µM,49%
same,growth inhibition,[3]; at 33.0 µM,82% (active)
same,growth inhibition,[3]; at 100.0 µM,90% (active)
same,growth inhibition,[4]; at 1.2 µM,13%
same,growth inhibition,[4]; at 3.7 µM,15%
same,growth inhibition,[4]; at 11.0 µM,25%
same,growth inhibition,[4]; at 33.0 µM,69%
same,growth inhibition,[4]; at 100.0 µM,94% (active)
same,growth inhibition,[5]; at 1.2 µM,18%
same,growth inhibition,[5]; at 3.7 µM,24%
same,growth inhibition,[5]; [17],1%
same,growth inhibition,[5]; at 11.0 µM,44%
same,growth inhibition,[5]; at 33.0 µM,88% (active)
same,growth inhibition,[5]; [18],89% (active)
same,growth inhibition,[5]; at 50.0 µM,92.1% (active)
same,growth inhibition,[5]; at 100.0 µM,94% (active)
same,growth inhibition,[6]; at 1.2 µM,6%
same,growth inhibition,[6]; at 3.7 µM,21%
same,growth inhibition,[6]; [17],-5%
same,growth inhibition,[6]; at 11.0 µM,28%
same,growth inhibition,[6]; at 33.0 µM,69%
same,growth inhibition,[6]; [18],92% (active)
same,growth inhibition,[6]; at 50.0 µM,73.8% (active)
same,growth inhibition,[6]; at 100.0 µM,93% (active)
same,growth inhibition,[7]; at 1.2 µM,24%
same,growth inhibition,[7]; at 3.7 µM,21%
same,growth inhibition,[7]; at 11.0 µM,23%
same,growth inhibition,[7]; at 33.0 µM,82% (active)
same,growth inhibition,[7]; at 100.0 µM,93% (active)
same,growth inhibition,[8]; [17],4%
same,growth inhibition,[8]; [18],83% (active)
same,growth inhibition,[8]; at 50.0 µM,89.5% (active)
same,growth inhibition,[9]; at 1.2 µM,-5%
same,growth inhibition,[9]; at 3.7 µM,39%
same,growth inhibition,[9]; at 11.0 µM,41%
same,growth inhibition,[9]; at 33.0 µM,55%
same,growth inhibition,[9]; at 100.0 µM,90% (active)
same,growth inhibition,[10]; [17],21%
same,growth inhibition,[10]; [18],90% (active)
same,growth inhibition,[10]; at 50.0 µM,46.2%
same,growth inhibition,[11]; at 1.2 µM,-2%
same,growth inhibition,[11]; at 3.7 µM,-6%
same,growth inhibition,[11]; [17],12%
same,growth inhibition,[11]; at 11.0 µM,5%
same,growth inhibition,[11]; at 33.0 µM,68%
same,growth inhibition,[11]; [18],96% (active)
same,growth inhibition,[11]; at 50.0 µM,95.5% (active)
same,growth inhibition,[11]; at 100.0 µM,94% (active)
same,growth inhibition,[12]; at 1.2 µM,13%
same,growth inhibition,[12]; at 3.7 µM,15%
same,growth inhibition,[12]; at 11.0 µM,26%
same,growth inhibition,[12]; at 33.0 µM,67%
same,growth inhibition,[12]; at 100.0 µM,91% (active)
same,growth inhibition,[13]; at 1.2 µM,27%
same,growth inhibition,[13]; at 3.7 µM,27%
same,growth inhibition,[13]; at 11.0 µM,36%
same,growth inhibition,[13]; at 33.0 µM,82% (active)
same,growth inhibition,[13]; at 100.0 µM,96% (active)
same,growth inhibition,[14]; at 1.2 µM,28%
same,growth inhibition,[14]; at 3.7 µM,29%
same,growth inhibition,[14]; at 11.0 µM,43%
same,growth inhibition,[14]; at 33.0 µM,82% (active)
same,growth inhibition,[14]; at 100.0 µM,96% (active)
same,growth inhibition,[15]; [17],21%
same,growth inhibition,[15]; [18],95% (active)
same,growth inhibition,[15]; at 50.0 µM,91% (active)
same,growth inhibition,[16]; at 1.2 µM,55%
same,growth inhibition,[16]; at 3.7 µM,54%
same,growth inhibition,[16]; at 11.0 µM,75% (active)
same,growth inhibition,[16]; at 33.0 µM,91% (active)
same,growth inhibition,[16]; at 100.0 µM,95% (active)
